Measurements as given in PubChem BioAssay AID720542 (National Center for Advancing Translational Sciences (NCATS), 2013).
Hit rate of the full screen: of about 360,000 compounds, about 740 (0.21%) were called active. Inconclusive results (about 2%) are left out. This is one part of a sample in which actives are shown more often than they occur. Values without a mark were called inactive. The call rests on the fitted dose curve; in most records, active means well fitted inhibition curve with a large enough effect; inconclusive means small, poorly fitted or top-dose-only effect; inactive means no such curve, though single readings can be large or run the other way.

system: Plasmodium falciparum AMA1 (3D7) - RON2 peptide interaction; assay: qHTS for Inhibitors of AMA1-RON; Towards Development of Antimalarial Drug Lead: Primary Screen; conditions: AlphaScreen AMA1-biotinylated RON2 peptide binding; series mostly up to 58.2 µM; activity change, negative = inhibition: at the top concentration; further: nearly all actives have a fitted effect of over 45% in size;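 on activity change, negative = inhibition: 0% = vehicle wells and -100% = peptide control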
From the text: Plasmodium, the causative agent of malaria, is one of the world's deadliest parasitic diseases. Currently there is no vaccine available and there is widespread resistance to common anti-malarial drugs. This warrants novel, alternative approaches for developing improved therapy. During infection, one such essential interaction is between two parasite proteins, the apical membrane antigen1 (AMA1) that is translocated onto the merozoite surface and the rhoptry neck protein 2 (RON2), which is transferred to the red blood cells (RBC) membrane during invasion (Besteiro et.al., 2009). Recently, the Miller lab has shown that the interaction between AMA1 and RON2 is essential for junction formation of the parasite with the host cell (Srinivasan et.al., 2011). The binding of the RON2 peptide to the hydrophobic pocket in AMA triggers the formation of the moving junction which provides a firm anchor for the parasite to pull itself into the RBC using its actin-myosin motor; an irreversible step that commits the parasite for invasion. Only one AMA1 and RON2 genes exists in Plasmodium and there are no alternate pathways. Moreover, the region corresponding to RON2 peptide is conserved in all P. falciparum isolates for which sequences are available. The key residues in the AMA1 hydrophobic pocket that binds RON2 are also conserved and indicate a functional constraint governing this essential step in invasion since a short RON2 peptide (RON2L) corresponding to the binding region on AMA1 is sufficient to compete with the native RON2 protein and inhibits invasion (Tonkin et.al, 2011). Therefore, developing small molecule inhibitors of this interaction offers a promising target opening a new arena for anti-malarial therapeutics drug design.
In collaboration with the Miller lab, a quantitative High Throughput Screen using the AlphScreen technology was developed using a recombinant his-tagged AMA1 and a biotinylated RON2 peptide. This fluorescent screen was assayed against the NIH Molecular Libraries Small Molecule Repository (MLSMR). Inhibition of this protein-protein interaction is the desired outcome of this assay. However, due the limitations of this AlphaScreen assay, a large number of artifacts were observed. An AlphaScreen counterscreen was run to identify the true inhibitors, triage compound activity, and weed out false positives.
NIH Chemical Genomics Center [NCGC]
NIH Molecular Libraries Probe Centers Network [MLPCN]
Assay Submitter (PI): Louis Miller, National Institute of Allergy and Infectious Disease (NIAID)
Two microliters of his-tagged AMA1 3D7 allele protein (final concentration 25 nM) was dispensed into a 1,536-well assay plate. Small molecules and positive control peptides were pin-transferred (23 nL or 46 nL) via Kalypsys pin-tool equipped with a 1,536-pin array, resulting in final compound and peptide concentration ranges of 91.5 nM - 57.2 µM, and 15.6 nM - 2.00 µM, respectively. Unlabeled RON2 peptide or R1 peptide ([…]) that specifically binds the 3D7 AMA1 was used as a positive control that inhibited the binding of RON2L to AMA1. After 15 minutes incubation, 1 uL of biotinylated RON2 peptide (final concentration 25 nM) or buffer were dispensed and the assay plate was incubated for an additional 30 minutes at room temperature and protected from light. This was followed by an addition of 1 uL mixture of donor and acceptor beads (10 ug/mL final concentrations for each). The plates were incubated for 30 min at room temperature and read using the EnVision(R) plate reader (PerkinElmer). Maximum inhibition response was normalized to the positive control signal while no inhibition response was normalized to the DMSO treated wells.
Potency means the concentration at half of the fitted maximal effect.

Structure (SMILES) | activity change, negative = inhibition | Potency
CN(C)C(=O)CSc1n[nH]c(-c2ccco2)n1 | -7.33% | 
C=CC(=O)Nc1ccc(Nc2ccnc(Nc3ccc(N4CCN(C)CC4)cc3)n2)cc1 |  | 15.8 µM (active)
O=C1CCC/C=C\C[C@@H](CC(=O)N(CCO)Cc2ccccc2)C(=O)NCCO1 | 13.1% | 
NC(=O)CC(NC(=O)Cc1ccc(Br)cc1)c1ccc(NC2CC3CCC2C3)c([N+](=O)[O-])c1 (centres undefined) | -18% | 
CC1(C)CC(=O)c2cnc3nc4ccccc4n3c2C1 | -13.2% | 
O=C(NC1CCCC1)C(NS(=O)(=O)c1ccc(Br)s1)c1ccccc1 (centres undefined) | 4.01% | 
COCCOC(=O)C1=C(C)NC(=O)NC1c1cc2c(cc1Br)OCO2 (centres undefined) | -11.6% | 
CCOc1ccc(NC(=O)CN(C)C(=O)c2cccc(S(=O)(=O)N3CCCC3)c2)cc1OCC | 5.03% | 
COc1cc(C(=O)OCC(=O)N(CC(C)C)C2CCS(=O)(=O)C2)ccc1OCC(C)C (centres undefined) | 8.24% | 
Oc1cc(O)c2c(c1)OC(c1ccc(O)c(O)c1)C(O)C2 (centres undefined) | -11.9% | 
COc1cccc(N(CC(=O)NC2CCCC2)C(=O)Cn2nnc(-c3ccc(C)cc3)n2)c1 | -14.7% | 
CCCN(CCC)S(=O)(=O)c1ccc(C(=O)N2CC3CCC(CC3)C2)cc1 | -4.87% | 
COc1cc(C(=O)NNC(=O)CN2C(=O)NC3(CCCC3)C2=O)cc(OC)c1OC | 23.7% | 
CC(C)C(O)C1CCN(Cc2nc(Cc3ccccc3Cl)no2)CC1 (centres undefined) | 45.3% | 
CCc1ccc(S(=O)(=O)Nc2cc3c(cc2N2CCCCC2)n(C)c(=O)c(=O)n3C)cc1 | -3.11% | 
COc1ccc2c(c1)c(=Cc1ccc(N(C)C)cc1)c1cc(-c3ccccc3)[n+](C)n12 |  | 17.8 µM (active)
CN1CCN(Cc2nc3cc(NC(=O)COc4ccc([N+](=O)[O-])cc4)ccc3n2C)CC1 | 7.7% | 
CC(CC(=O)Nc1ccc(F)cc1F)S(=O)(=O)c1ccc2c(c1)NC(=O)CO2 (centres undefined) | -11.5% | 
CC(C)CC(=O)N1CCN(Cc2cccc(Cl)c2)CC1 | -21.8% | 
C[C@H](CO)N1C[C@H](C)[C@@H](CN(C)C(=O)NC2CCCCC2)Oc2ccc(NC(=O)c3ccncc3)cc2C1=O | -2.89% | 
CCOc1ccc(OCC)c(NC(=O)C2CCN(S(=O)(=O)c3c(C)noc3C)CC2)c1 | -11.4% | 
CCOC(=O)C1(Cc2ccccc2C(F)(F)F)CCN(C(=O)c2cc(C)n(C)n2)CC1 | -2.34% | 
COc1ccc(CN2CCC(c3nc4ccc(Cl)cc4[nH]3)CC2)cc1 | -0.0124% | 
CCc1c(C)[nH]c(=S)c(C#N)c1C | 22.4% | 
COc1ccc(C)cc1S(=O)(=O)Nc1cccc(Cl)c1Cl | 3.36% | 

Structure (SMILES) | activity change, negative = inhibition | Potency
CC1=C(C(=O)OC(C)(C)C)C(c2ccc(Br)cc2)NC(=O)N1CCCC(=O)O (centres undefined) | -7.79% | 
CC(Sc1nnnn1C1CCCCC1)C(=O)O (centres undefined) | 25.4% | 
Nc1ccc2nc3c(=O)[nH]c(=S)[nH]c3nc2c1 |  | 1.41 µM (active)
COc1ccc(N2C(=O)/C(=C/c3ccco3)C(=O)NC2=S)cc1 |  | 15.8 µM (active)
CCN(CC)C(=O)CSc1nnc(-c2cnccn2)n1-c1ccc(C)cc1 | -8.2% | 
CCCN(CCC)CC(O)COc1ccccc1C(=O)Nc1ccccc1 (centres undefined) | -11.6% | 
C=CCNc1nc(N)c(C(=C(C#N)C#N)c2ccccc2)s1 | 19.2% | 
CCOC(=O)C1CCCN(C(=O)c2ccc(CS(=O)(=O)c3ccc(Br)cc3)o2)C1 (centres undefined) | -3.02% | 
CCOC(=O)C1(Cc2ccccc2C)CCCN(S(C)(=O)=O)C1 (centres undefined) | 8.1% | 
Cc1ccc(OCC(=O)Nc2cccc3c2CCCC3)cc1C | 10.4% | 
CC1(C(=O)NCc2ccco2)Cc2c(-c3ccc4c(c3)OCO4)ccnc2O1 (centres undefined) | -5.41% | 
CS(=O)(=O)c1ccc(Cl)c(NC(=O)COC(=O)c2ncc(Cl)c(Cl)c2Cl)c1 | 7.73% | 
CSc1ccc(/C=N/N2CCN(Cc3ccccc3Cl)CC2)cc1 |  | 14.1 µM (active)
Cc1ccc(S(=O)(=O)/N=C(\CN2CCOCC2)N2CCOCC2)cc1 | 14.9% | 
CC(C)(C)C1CCC(=O)N2CCC[C@]2(c2ccccc2)C1 (some centres undefined) | 1.71% | 
COc1ccc(OC)c(C2C3=C(N=c4s/c(=C\c5cccc(O)c5)c(=O)n42)c2ccccc2CC3)c1 (centres undefined) | -12.8% | 
O=C(O)CSC(NC(=O)c1cccnc1)(C(F)(F)F)C(F)(F)F | -2.41% | 
Cc1csc(=O)n1CCC(=O)OCC(=O)Nc1ccc(N2CCOCC2)cc1 | 14.1% | 
CC(=O)c1c(C)[nH]c(C(=O)OCC(=O)Nc2cc(S(=O)(=O)N3CCCCC3)ccc2C)c1C | 6.19% | 
CN(c1ccccc1)S(=O)(=O)c1ccc2[nH]c(=O)[nH]c2c1 | 0.947% | 
Cc1ccc(N)cc1-n1c(C)ccc1C | -2.66% | 
Cc1ccccc1NC(=O)COC(=O)c1cc(C)n(C2CC2)c1C | 4.53% [at 11.6 µM] | 
Cn1ccc(=Nc2ccc(NC(=O)c3ccc(N=c4ccn(C)c5ccc([N+](=O)[O-])cc45)cc3)cc2)cc1 | -10.7% | 
Cc1ncoc1C(=O)NCCC(c1ccccc1)c1ccccc1 | -4.05% | 
